High-throughput results from PubChem BioAssay.
Tb PYK inh: T. brucei pyruvate kinase inhibition. Q57TT1. TbPYK enzyme, Kinase-Glo Plus ATP luminescence, 45 min. Potency, µM (doses to about 76.8 µM), most hits filed as inhibitors. 0.12% of 410,000 active. AID 624173; further: nearly all actives have a fitted effect of over 50% in size
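TbPYK + substrate in 50 mM TEA pH 7.2, 100 mM KCl, 10 mM MgCl2, 0.05% BSA, 0.01% Tween-20; cpd pinned; ADP 130 uM final; 45 min RT; Kinase-Glo Plus 10 min; luminescence endpoint.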
LmPK inhibitor: LmPK (Leishmania mexicana) enzyme inhibition | Q27686 | purified LmPK, Kinase-Glo ATP luminescence, 1 h | Potency, µM (series often up to 57.5 µM), most hits filed as inhibitors | 0.37% of 290,000 active | AID 1721
Target sequence (Q27686 whole entry, looked up): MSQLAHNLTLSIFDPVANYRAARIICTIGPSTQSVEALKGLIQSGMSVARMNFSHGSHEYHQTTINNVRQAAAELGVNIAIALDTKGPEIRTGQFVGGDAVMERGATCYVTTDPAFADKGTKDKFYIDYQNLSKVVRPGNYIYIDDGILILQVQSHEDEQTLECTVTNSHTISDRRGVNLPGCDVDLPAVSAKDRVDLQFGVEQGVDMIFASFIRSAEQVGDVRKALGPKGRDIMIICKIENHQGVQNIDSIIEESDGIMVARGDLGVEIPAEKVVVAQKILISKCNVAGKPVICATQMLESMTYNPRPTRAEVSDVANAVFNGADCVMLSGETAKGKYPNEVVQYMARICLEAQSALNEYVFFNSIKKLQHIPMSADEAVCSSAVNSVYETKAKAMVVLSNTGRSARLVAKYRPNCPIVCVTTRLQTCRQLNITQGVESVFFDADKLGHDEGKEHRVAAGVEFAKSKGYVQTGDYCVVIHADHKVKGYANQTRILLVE
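In 50 mM imidazole pH 7.2 with 7 mM MgCl2, LmPK (0.1 nM) turned over PEP (0.5 mM) and ADP (0.1 mM) for 1 h at room temperature. Luciferase read-out of ATP.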
CHX counter: counter-screen for Shiga toxin inhibitors: cycloheximide protein synthesis inhibition; max response, %; AID 2314; cell reporter, cycloheximide protein synthesis inhibition counterscreen; 12% of 300,000 active; in the data active means max response mostly above about 13%, no sharp cut-off; inactive means mostly below about 14%; further: read at 38.3 µM for the half of the compounds with a filed dose
Shiga toxin inh: inhibitors of Shiga toxin in Vero cells; Vero cells, Shiga toxin protein synthesis inhibition reporter; inhibition, % at 38.7 µM; 9.2% of 290,000 active; AID 2315; in the data active means inhibition mostly above about 28%, no sharp cut-off; inactive means mostly below about 43%
FBPA Giardia inh: blocks Giardia fructose-bisphosphate aldolase activity | purified Giardia FBPA | A8B2U2 | 0.71% of 290,000 active | Potency, µM (series often up to 59.6 µM), usual class: inhibitors; further: nearly all actives have a fitted effect of over 55% in size
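40 nM FBPA preincubated 10 min at RT with compound (up to 57.5 uM final), then substrate plus GAPDH/TPI/NAD/arsenate coupling and diaphorase/resazurin added. Fluorescence read after 20 min at RT, 525/598 nm.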
RE007 growth inh: less growth of the S. pombe RE007 Vpr strain. Potency, µM (top dose mostly 92.2 µM), usual class: inhibitors. 0.21% of 360,000 active. S. pombe RE007 Vpr strain, BacTiter-Glo ATP luminescence, 24 h; active means well fitted falling curve with a large enough effect; inconclusive means small, poorly fitted or top-dose-only effect; inactive means no such curve, though single readings can be large or run the other way; further: nearly all actives have a fitted effect of over 50% in size
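Fission yeast strain RE007, carrying one chromosomally integrated HIV-1 vpr copy, was seeded at OD 0.01 in PMG+AL medium with 23 nL pinned compound. After 24 h at 30 °C and 99% humidity, viability was read by BacTiter-Glo luminescence.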
Numbers stand for hits. The entries come from a sample that favours hits as a whole. Unless noted, the call rests on the fitted dose curve; in most records, active means well fitted curve in the direction sought with a large enough effect; inconclusive means small, poorly fitted or top-dose-only effect, or another doubt; inactive means no such curve, though single readings can be large; an effect the other way counts as inactive or inconclusive.

`CC1CCCN(Cc2c(O)ccc3c(=O)c(-c4ccc(Cl)cc4)c(C(F)(F)F)oc23)C1` (centres undefined) gave Tb PYK inh inactive.
Cc1ccc(NC(=S)N2CCC(NC(=O)c3ccc(F)cc3)CC2)cc1 was read as Tb PYK inh inactive, LmPK inhibitor inactive, CHX counter inactive, Shiga toxin inh inactive, FBPA Giardia inh inactive and RE007 growth inh inactive.
Cc1ccc2cc(C)c(N3CCN(c4ccccn4)CC3)nc2c1 was read as Tb PYK inh inactive, LmPK inhibitor inactive, CHX counter inactive, Shiga toxin inh 51, FBPA Giardia inh inactive and RE007 growth inh inconclusive.
N#Cc1ccccc1CSc1nnc(Cc2ccccc2)o1 was read as Tb PYK inh inactive, LmPK inhibitor inactive, CHX counter 21, Shiga toxin inh 53, FBPA Giardia inh inactive and RE007 growth inh inactive.
COC(=O)C(Cc1ccc(OC(=O)c2ccc(C)cc2)cc1)N1Cc2ccccc2C1=O (centres undefined) was read as Tb PYK inh inactive, LmPK inhibitor inactive, CHX counter 57, Shiga toxin inh 89, FBPA Giardia inh inactive and RE007 growth inh inactive.
For Cc1ccnc2nc(NC(=O)c3ccco3)nn12 the results were Tb PYK inh inactive, LmPK inhibitor inactive, CHX counter 26, Shiga toxin inh 48, FBPA Giardia inh inactive and RE007 growth inh inactive.
For COC(=O)c1cccc(C(=O)Nc2ccc(C)cc2)n1 the results were Tb PYK inh inactive, LmPK inhibitor inactive, CHX counter 44.9, Shiga toxin inh 79.8, FBPA Giardia inh inactive and RE007 growth inh inactive.
`Cn1cc([N+](=O)[O-])c(C(=O)Nc2ccc(C(=O)N3CCCCC3)cc2)n1` gave Tb PYK inh inactive, LmPK inhibitor inactive, CHX counter inactive, Shiga toxin inh 29, FBPA Giardia inh inactive and RE007 growth inh inactive.
For CC(=O)N1CCN(CC(=O)Nc2ccc3c(c2)CCC3)CC1 the results were Tb PYK inh inactive, LmPK inhibitor inactive, CHX counter inactive, Shiga toxin inh inactive, FBPA Giardia inh inactive and RE007 growth inh inactive.
`Cc1nnc(SCC(=O)N/N=C/c2cn(-c3ccccc3)nc2-c2ccccc2)n1-c1ccccc1` gave Tb PYK inh inactive, LmPK inhibitor inactive, CHX counter inactive, Shiga toxin inh inactive, FBPA Giardia inh inactive and RE007 growth inh inactive.
Nc1nnc(SCC(=O)N2CCCCC2)s1 was read as Tb PYK inh inactive, LmPK inhibitor inactive, CHX counter inactive, Shiga toxin inh inactive and RE007 growth inh inactive.
For c1ccc(-c2n[nH]c3ccccc23)cc1 the results were Tb PYK inh inactive, LmPK inhibitor inactive, CHX counter inactive, Shiga toxin inh inactive, FBPA Giardia inh inactive and RE007 growth inh inactive.
`CCc1ccccc1NC(=O)Cn1ccn(-c2cc(C)cc(C)c2)c(=O)c1=O` gave Tb PYK inh inactive.
Screening CCOC(=O)Nc1ccc2c(COC(=O)c3ccccc3O)cc(=O)oc2c1 returned Tb PYK inh inactive, LmPK inhibitor inactive, CHX counter 27, Shiga toxin inh 76, FBPA Giardia inh inactive and RE007 growth inh inactive.
O=C(COC(=O)c1cnccn1)c1cccc([N+](=O)[O-])c1 was read as Tb PYK inh inactive, LmPK inhibitor inactive, CHX counter inactive, Shiga toxin inh inactive, FBPA Giardia inh inactive and RE007 growth inh inactive.
Nc1nc(-c2ccc(Cl)cc2)nn1C(=O)c1cccs1 was read as Tb PYK inh inactive, LmPK inhibitor inactive, CHX counter inactive, Shiga toxin inh inactive, FBPA Giardia inh inactive and RE007 growth inh inactive.
`O=C(CSc1nc2[nH]ncc2c(=O)n1-c1ccccc1Br)NCc1ccccc1Cl` gave Tb PYK inh inactive, LmPK inhibitor inactive, CHX counter inactive, Shiga toxin inh inactive, FBPA Giardia inh inactive and RE007 growth inh inactive.
Screening CC(CN1C(C)CCCC1C)OC(=O)c1ccc(Cl)cc1Cl (centres undefined) returned Tb PYK inh inactive, LmPK inhibitor inactive, CHX counter inactive, Shiga toxin inh inactive, FBPA Giardia inh inactive and RE007 growth inh inactive.
O=c1c2ccccc2nc(-c2cccs2)n1-c1ccc2ccccc2c1 was read as Tb PYK inh inactive, LmPK inhibitor inactive, CHX counter 29, Shiga toxin inh active, FBPA Giardia inh inactive and RE007 growth inh inactive.
For O=C1c2ccccc2C(=O)N1c1cccc(-c2csc(Nc3ccc4c(c3)OCO4)n2)c1 the results were LmPK inhibitor inactive, CHX counter 20, Shiga toxin inh 71 and FBPA Giardia inh inactive.
Screening CC(C)c1ccc(NC(=O)C2CCC(CNC(=O)[C@@H]3Cc4ccccc4CN3)CC2)cc1 (some centres undefined) returned Tb PYK inh inactive, LmPK inhibitor inactive, CHX counter 15, Shiga toxin inh inactive, FBPA Giardia inh inactive and RE007 growth inh inactive.
CN1c2ccccc2C(C)(C)C12C=Cc1cc(O)ccc1O2 (centres undefined) was read as Tb PYK inh inconclusive, LmPK inhibitor inactive, CHX counter 20.6, Shiga toxin inh inactive, FBPA Giardia inh inactive and RE007 growth inh inactive.
Screening Cc1ccc(-c2nc(N/N=C/c3cccnc3)c3ccccc3n2)cc1 returned Tb PYK inh inactive, LmPK inhibitor inactive, CHX counter 20.0, Shiga toxin inh inactive, FBPA Giardia inh inactive and RE007 growth inh inconclusive.
`CC(O)CN=c1cc(-c2ccccc2)oc2ccc(Cl)cc12` (centres undefined) gave Tb PYK inh inactive, LmPK inhibitor inactive, CHX counter 55, Shiga toxin inh 77, FBPA Giardia inh inactive and RE007 growth inh inconclusive.
NS(=O)(=O)c1ccc(NC(=O)COC(=O)C2CCCCC2)cc1 was read as Tb PYK inh inactive, LmPK inhibitor inactive, CHX counter 33.2, Shiga toxin inh 40.2, FBPA Giardia inh inactive and RE007 growth inh inactive.
Screening Cc1c(C(=O)NC2CCOC2)oc2c(F)cccc12 (centres undefined) returned Tb PYK inh inactive, LmPK inhibitor inactive, CHX counter 71, Shiga toxin inh 114, FBPA Giardia inh inactive and RE007 growth inh inactive.
For CSc1nsc(SCC(=O)NC2CCCCC2)n1 the results were Tb PYK inh inactive, LmPK inhibitor inactive, CHX counter 27, Shiga toxin inh inactive, FBPA Giardia inh inactive and RE007 growth inh inactive.
`Cc1ccc2nc(-c3cccs3)c(Nc3ccc4c(c3)OCCO4)n2c1` gave Tb PYK inh inactive.
For O=C(c1ccc(COc2ccc(Cl)cc2Cl)o1)N1CCCC1 the results were Tb PYK inh inactive, LmPK inhibitor inactive, CHX counter 33, Shiga toxin inh inactive and RE007 growth inh inactive.
For Cc1ccccc1NC1=C/C(=N\S(=O)(=O)c2ccc(C(=O)O)cc2)c2ccccc2C1=O the results were Tb PYK inh inactive, LmPK inhibitor inactive, CHX counter inactive, Shiga toxin inh 36.3, FBPA Giardia inh 0.794µM and RE007 growth inh inconclusive.
Cc1cc(C)cc(NC(=O)C(NS(=O)(=O)c2cccc3nsnc23)c2ccccc2)c1 (centres undefined) was read as Tb PYK inh inactive.
`Cc1ccccc1NC(=O)c1sc2nc(-c3ccncc3)ccc2c1N` gave Tb PYK inh inactive.
`COc1cccc(Cn2c(C)c(CNC3CCCCC3)c(C(=O)O)c2C)c1` gave Tb PYK inh inactive.
